This note sets out measurements from publication PMC7862700, “An all-to-all approach to the identification of sequence-specific readers for epigenetic DNA modifications on cytosine”.

Assay in all cases: DAPPL (digital affinity profiling via proximity ligation, sequencing); 10 mM Tris-HCl pH 7.5, 50 mM NaCl, 1 mM DTT, 4% glycerol, room temperature, 30 min; GST-TFs on glutathione beads, 16-mer random dsDNA library, 0.1% formaldehyde crosslink after washing; high values mean tight binding
The target in test [1] is T1, FLI1 (Homo sapiens, UniProt Q01543 1-452).
T1 sequence: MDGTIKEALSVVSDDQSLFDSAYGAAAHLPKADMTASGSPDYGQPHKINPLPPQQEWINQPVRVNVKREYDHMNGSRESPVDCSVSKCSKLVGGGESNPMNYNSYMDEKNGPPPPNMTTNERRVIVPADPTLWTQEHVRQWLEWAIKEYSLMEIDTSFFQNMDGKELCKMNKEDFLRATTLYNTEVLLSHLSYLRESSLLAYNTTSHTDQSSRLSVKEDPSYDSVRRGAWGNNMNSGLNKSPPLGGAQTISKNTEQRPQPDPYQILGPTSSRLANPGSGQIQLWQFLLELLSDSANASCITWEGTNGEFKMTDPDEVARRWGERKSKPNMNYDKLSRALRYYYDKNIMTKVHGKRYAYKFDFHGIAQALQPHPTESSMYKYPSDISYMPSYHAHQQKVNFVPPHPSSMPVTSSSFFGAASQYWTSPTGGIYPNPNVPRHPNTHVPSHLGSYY
The note with it: protein: recombinant; tags: N-terminal GST; dsDNA, one strand shown. The procedure, abridged: (§1)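 The binding signal reported is, for every hexamer, its read frequency for a factor over its read frequency for the tag-only sample. Reads came from pools of yeast-expressed, GST-fused human transcription factors on glutathione beads, barcoded with DNA and mixed with that sample, which were incubated with 200 nmole of a random double-stranded 16-mer DNA library in Tris/NaCl/DTT/glycerol buffer at room temperature for 30 min. After washing, the pools were crosslinked with 0.1% formaldehyde, proximity-ligated with BsaI/T4 ligase for 1 h at 37 °C, PCR-amplified and sequenced on an Illumina NextSeq500.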

Test [2] addresses T2, ELK1 (Homo sapiens, UniProt P19419 1-428).
T2 sequence: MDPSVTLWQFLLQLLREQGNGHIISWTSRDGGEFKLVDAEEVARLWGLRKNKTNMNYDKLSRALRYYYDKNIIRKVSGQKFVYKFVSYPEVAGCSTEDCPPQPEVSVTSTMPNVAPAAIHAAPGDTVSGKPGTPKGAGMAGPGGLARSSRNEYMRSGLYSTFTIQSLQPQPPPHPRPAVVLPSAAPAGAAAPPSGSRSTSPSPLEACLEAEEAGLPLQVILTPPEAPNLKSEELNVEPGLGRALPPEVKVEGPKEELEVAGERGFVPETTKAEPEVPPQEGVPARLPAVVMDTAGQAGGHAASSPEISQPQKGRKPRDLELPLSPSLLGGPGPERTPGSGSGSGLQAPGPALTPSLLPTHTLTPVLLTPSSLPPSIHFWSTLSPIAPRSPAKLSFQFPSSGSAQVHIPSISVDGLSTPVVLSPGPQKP
Particulars: protein: recombinant; tags: N-terminal GST; dsDNA, one strand shown. A digest of the protocol: as §1

The target in test [3] is T3, GABPA (Homo sapiens, UniProt Q06546 1-454).
T3 sequence: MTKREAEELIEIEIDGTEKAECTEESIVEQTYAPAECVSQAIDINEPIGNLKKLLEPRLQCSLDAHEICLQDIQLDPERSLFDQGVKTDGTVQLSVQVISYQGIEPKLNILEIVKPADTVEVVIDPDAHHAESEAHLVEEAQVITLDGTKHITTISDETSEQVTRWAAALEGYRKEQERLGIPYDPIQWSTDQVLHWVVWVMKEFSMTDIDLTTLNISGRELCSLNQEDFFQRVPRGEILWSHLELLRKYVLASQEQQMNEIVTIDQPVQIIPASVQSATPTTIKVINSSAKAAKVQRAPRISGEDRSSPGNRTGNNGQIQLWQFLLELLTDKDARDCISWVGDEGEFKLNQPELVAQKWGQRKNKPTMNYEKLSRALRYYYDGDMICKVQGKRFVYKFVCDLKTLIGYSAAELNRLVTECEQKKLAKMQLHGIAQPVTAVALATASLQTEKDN
The note with it: protein: recombinant; tags: N-terminal GST; dsDNA, one strand shown. The procedure, abridged: as §1

In test [4] the target is T4, ERG (Homo sapiens, UniProt P11308 1-479).
T4 sequence: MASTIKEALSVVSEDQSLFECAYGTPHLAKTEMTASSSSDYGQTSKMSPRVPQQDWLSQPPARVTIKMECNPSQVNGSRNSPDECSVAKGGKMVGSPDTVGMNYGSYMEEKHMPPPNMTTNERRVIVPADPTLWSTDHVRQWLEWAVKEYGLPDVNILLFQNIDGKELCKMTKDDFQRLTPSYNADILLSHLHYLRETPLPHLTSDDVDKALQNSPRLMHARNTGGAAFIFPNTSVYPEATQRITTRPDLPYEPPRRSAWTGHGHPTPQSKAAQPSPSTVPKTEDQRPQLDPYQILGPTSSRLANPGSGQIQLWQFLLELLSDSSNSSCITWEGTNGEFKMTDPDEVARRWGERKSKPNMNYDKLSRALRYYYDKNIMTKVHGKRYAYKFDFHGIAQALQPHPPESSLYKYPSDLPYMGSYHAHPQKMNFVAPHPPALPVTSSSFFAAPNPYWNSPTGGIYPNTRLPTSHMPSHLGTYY
Particulars: protein: recombinant; tags: N-terminal GST; dsDNA, one strand shown. A digest of the protocol: as §1

Test [5] addresses ELF1 (Homo sapiens, UniProt P32519 1-619). Particulars: protein: recombinant; tags: N-terminal GST; dsDNA, one strand shown. The procedure, abridged: as §1
Test [6] deals with T5, EHF (Homo sapiens, UniProt Q9NZC4 1-300).
T5 sequence: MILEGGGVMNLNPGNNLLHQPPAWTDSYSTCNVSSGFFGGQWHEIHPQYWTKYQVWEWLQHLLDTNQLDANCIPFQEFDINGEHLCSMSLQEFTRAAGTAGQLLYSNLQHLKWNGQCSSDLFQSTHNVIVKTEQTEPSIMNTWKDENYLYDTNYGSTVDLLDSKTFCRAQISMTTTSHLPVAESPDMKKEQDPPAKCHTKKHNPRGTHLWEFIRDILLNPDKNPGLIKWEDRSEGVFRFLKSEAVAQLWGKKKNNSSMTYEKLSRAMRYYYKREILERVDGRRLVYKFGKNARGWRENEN
The note with it: protein: recombinant; tags: N-terminal GST; dsDNA, one strand shown. The procedure, abridged:
as §1

In test [7] the target is SPI1 (Homo sapiens, UniProt P17947 1-270). The note with it: protein: recombinant; tags: N-terminal GST; dsDNA, one strand shown. The procedure, abridged:
as §1

The target of test [8] is SPIB (Homo sapiens, UniProt Q01892 1-262). Particulars: protein: recombinant; tags: N-terminal GST; dsDNA, one strand shown. The procedure, abridged:
as §1

Test [9] has as its target T6, ELK3 (Homo sapiens, UniProt P41970 1-407).
T6 sequence: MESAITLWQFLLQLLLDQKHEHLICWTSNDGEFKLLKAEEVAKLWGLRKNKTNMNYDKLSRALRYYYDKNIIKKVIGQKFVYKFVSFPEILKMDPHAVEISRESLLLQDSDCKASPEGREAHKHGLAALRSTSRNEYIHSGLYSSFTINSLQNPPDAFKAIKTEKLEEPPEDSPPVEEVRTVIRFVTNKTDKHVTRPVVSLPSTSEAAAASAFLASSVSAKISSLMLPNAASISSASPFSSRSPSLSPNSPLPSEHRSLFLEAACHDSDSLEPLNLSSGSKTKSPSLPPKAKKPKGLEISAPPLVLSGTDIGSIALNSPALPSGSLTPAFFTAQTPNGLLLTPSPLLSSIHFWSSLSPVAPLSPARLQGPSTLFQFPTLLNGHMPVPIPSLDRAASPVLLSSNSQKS
The note with it: protein: recombinant; tags: N-terminal GST; dsDNA, one strand shown. A digest of the protocol: as §1

Test [10] has as its target T7, FEV (Homo sapiens, UniProt Q99581 1-238).
T7 sequence: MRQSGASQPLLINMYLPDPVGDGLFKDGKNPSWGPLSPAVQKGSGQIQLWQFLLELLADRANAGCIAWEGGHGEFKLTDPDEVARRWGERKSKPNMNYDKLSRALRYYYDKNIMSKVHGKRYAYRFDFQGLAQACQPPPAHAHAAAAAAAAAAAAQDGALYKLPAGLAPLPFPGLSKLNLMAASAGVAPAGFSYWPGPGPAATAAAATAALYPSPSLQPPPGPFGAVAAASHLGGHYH
The note with it: protein: recombinant; tags: N-terminal GST; dsDNA, one strand shown. The procedure, abridged:
as §1

Test [11] concerns the target ETV5 (Homo sapiens, UniProt P41161 1-510). The note with it: protein: recombinant; tags: N-terminal GST; dsDNA, one strand shown. The procedure, abridged: as §1
The target of test [12] is HSF1 (Homo sapiens, UniProt Q00613 1-529). Particulars: protein: recombinant; tags: N-terminal GST; chain copies: 3; dsDNA, one strand shown. A digest of the protocol: as §1
For test [13], the target named is T8, SPIC (Homo sapiens, UniProt Q8N5J4 1-248).
T8 sequence: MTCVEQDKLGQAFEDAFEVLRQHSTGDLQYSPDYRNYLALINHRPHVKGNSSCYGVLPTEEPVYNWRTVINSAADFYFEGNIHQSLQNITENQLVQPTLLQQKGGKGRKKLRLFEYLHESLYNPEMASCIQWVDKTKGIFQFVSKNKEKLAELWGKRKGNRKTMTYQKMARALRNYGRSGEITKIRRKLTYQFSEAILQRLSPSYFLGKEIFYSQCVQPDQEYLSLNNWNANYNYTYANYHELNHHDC
The note with it: protein: recombinant; tags: N-terminal GST; dsDNA, one strand shown. A digest of the protocol:
as §1

Test [14] concerns the target ELF4 (Homo sapiens, UniProt Q99607 1-663). Particulars: protein: recombinant; tags: N-terminal GST; dsDNA, one strand shown. A digest of the protocol:
as §1

The target in test [15] is T9, ELK4 (Homo sapiens, UniProt P28324-2 1-405).
T9 sequence: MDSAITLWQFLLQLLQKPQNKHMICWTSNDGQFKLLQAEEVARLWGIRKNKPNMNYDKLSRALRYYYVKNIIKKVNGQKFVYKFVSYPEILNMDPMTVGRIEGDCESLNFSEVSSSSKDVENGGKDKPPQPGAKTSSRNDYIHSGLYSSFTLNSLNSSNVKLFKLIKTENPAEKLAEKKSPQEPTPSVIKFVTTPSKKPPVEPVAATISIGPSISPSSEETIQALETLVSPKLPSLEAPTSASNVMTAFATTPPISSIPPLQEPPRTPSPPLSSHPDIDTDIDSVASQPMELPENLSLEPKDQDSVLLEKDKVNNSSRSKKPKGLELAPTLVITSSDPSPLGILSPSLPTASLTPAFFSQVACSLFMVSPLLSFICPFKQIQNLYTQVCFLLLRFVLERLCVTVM
Particulars: protein: recombinant; tags: N-terminal GST; dsDNA, one strand shown. A digest of the protocol:
as §1

Test [16] addresses T10, ETV2 (Homo sapiens, UniProt O00321 1-342).
T10 sequence: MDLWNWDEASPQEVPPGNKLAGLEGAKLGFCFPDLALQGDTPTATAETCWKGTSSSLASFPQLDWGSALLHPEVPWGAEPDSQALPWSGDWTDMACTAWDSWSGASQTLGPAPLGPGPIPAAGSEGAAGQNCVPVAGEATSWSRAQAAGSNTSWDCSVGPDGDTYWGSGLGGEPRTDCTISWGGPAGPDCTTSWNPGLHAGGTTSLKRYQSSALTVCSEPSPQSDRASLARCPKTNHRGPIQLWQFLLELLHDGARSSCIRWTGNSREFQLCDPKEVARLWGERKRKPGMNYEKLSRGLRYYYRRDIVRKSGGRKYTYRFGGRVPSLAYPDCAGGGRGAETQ
Particulars: protein: recombinant; tags: N-terminal GST; dsDNA, one strand shown. A digest of the protocol: as §1

The target of test [17] is ETV1 (Homo sapiens, UniProt P50549 1-477). The note with it: protein: recombinant; tags: N-terminal GST; dsDNA, one strand shown. A digest of the protocol:
as §1

SPIB, sequence (Q01892 whole entry): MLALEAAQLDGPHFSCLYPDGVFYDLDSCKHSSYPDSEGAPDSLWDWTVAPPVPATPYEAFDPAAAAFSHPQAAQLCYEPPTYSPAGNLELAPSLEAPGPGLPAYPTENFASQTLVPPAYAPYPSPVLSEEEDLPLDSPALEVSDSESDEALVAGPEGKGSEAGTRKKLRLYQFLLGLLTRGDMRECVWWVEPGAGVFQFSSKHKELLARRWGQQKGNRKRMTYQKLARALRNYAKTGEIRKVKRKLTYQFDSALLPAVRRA
ELF1, sequence (P32519 whole entry): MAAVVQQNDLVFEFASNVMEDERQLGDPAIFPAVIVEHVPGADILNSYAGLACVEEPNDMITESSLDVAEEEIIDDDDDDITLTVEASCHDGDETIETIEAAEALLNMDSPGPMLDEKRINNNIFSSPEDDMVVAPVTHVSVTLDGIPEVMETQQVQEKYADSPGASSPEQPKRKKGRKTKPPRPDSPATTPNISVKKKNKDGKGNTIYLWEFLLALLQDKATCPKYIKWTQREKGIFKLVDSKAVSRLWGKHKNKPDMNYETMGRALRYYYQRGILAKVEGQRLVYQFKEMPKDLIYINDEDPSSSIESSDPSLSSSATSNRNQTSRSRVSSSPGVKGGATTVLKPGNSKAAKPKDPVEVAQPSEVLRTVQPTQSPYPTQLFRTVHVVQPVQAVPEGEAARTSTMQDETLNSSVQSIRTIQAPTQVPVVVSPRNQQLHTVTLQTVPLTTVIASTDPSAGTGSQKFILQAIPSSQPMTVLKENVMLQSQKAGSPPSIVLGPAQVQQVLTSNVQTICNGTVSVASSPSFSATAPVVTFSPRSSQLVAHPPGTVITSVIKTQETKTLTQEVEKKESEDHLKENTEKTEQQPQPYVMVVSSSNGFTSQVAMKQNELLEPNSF
HSF1, sequence (Q00613 whole entry): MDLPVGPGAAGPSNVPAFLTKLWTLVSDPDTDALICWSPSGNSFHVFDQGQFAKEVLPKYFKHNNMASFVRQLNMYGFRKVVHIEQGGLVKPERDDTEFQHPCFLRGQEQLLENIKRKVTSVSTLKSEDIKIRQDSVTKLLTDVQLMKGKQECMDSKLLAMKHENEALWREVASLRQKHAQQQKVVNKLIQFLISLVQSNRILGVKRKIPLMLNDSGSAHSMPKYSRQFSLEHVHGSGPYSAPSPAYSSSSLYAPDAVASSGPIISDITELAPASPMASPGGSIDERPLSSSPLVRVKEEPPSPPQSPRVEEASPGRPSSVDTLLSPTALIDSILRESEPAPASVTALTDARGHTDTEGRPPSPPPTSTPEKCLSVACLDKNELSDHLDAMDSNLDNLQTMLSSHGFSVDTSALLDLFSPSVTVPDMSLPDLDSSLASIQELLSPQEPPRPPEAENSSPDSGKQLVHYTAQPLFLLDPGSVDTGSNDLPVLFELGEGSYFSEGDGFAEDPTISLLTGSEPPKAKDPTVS
ETV1, sequence (P50549 whole entry): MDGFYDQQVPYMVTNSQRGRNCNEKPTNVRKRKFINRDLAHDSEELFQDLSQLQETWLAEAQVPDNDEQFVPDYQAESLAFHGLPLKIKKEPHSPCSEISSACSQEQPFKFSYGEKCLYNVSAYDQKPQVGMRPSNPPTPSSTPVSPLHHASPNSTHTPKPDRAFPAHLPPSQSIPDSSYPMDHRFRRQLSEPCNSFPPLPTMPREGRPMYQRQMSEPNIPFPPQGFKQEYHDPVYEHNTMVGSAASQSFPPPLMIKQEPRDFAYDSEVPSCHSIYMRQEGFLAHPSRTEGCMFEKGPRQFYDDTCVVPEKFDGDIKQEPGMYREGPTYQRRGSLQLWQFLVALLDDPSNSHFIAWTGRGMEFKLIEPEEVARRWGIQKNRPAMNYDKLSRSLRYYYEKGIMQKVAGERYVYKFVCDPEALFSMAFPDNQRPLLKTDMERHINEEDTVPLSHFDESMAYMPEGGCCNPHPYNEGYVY
ELF4, sequence (Q99607 whole entry): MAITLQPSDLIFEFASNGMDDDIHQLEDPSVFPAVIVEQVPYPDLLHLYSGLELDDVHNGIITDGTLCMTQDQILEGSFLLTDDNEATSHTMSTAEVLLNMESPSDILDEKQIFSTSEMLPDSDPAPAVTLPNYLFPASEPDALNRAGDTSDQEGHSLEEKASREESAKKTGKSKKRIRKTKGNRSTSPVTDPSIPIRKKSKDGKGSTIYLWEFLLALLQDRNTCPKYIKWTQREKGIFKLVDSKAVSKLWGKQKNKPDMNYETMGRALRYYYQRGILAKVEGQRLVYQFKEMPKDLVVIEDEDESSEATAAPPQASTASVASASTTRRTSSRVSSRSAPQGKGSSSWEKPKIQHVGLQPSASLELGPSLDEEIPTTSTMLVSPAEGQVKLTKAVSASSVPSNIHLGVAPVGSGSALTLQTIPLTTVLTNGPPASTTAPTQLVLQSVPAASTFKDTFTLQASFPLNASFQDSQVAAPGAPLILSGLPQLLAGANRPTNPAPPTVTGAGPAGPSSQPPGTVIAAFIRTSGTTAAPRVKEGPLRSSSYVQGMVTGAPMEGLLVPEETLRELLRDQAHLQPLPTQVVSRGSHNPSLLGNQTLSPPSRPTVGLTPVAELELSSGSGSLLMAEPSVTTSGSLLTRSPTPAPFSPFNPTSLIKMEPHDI
ETV5, sequence (P41161 whole entry): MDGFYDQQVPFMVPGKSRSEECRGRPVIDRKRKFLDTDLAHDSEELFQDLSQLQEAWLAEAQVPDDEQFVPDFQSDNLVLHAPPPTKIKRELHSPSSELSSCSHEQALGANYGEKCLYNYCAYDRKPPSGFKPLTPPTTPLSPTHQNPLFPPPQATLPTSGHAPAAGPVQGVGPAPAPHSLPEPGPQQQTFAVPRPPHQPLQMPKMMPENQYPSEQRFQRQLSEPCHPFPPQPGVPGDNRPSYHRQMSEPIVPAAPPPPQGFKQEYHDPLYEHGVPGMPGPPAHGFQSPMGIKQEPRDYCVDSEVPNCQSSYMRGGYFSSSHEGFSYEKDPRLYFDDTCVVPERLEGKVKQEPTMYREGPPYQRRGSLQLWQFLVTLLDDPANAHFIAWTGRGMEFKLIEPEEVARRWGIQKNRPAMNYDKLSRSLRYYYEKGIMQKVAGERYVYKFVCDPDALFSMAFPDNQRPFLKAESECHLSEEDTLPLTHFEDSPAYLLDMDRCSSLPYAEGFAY

With CACTCG, the binding signal in test [1] is 1.1 fold enrichment (6-mer frequency, TF over GST control); in test [2], 1.26 fold enrichment (6-mer frequency, TF over GST control); in test [3], 1.08 fold enrichment (6-mer frequency, TF over GST control); in test [4] it was 1.15 fold enrichment (6-mer frequency, TF over GST control); in test [5], 1.2 fold enrichment (6-mer frequency, TF over GST control); in [6], 1.18 fold enrichment (6-mer frequency, TF over GST control). Also, the binding signal is 1.01 fold enrichment (6-mer frequency, TF over GST control) in test [7]; 1.18 fold enrichment (6-mer frequency, TF over GST control) in test [8]; 1.2 fold enrichment (6-mer frequency, TF over GST control) in [9]; 1.22 fold enrichment (6-mer frequency, TF over GST control) in [10]; 1.13 fold enrichment (6-mer frequency, TF over GST control) in test [11]; 1.16 fold enrichment (6-mer frequency, TF over GST control) in [12]. The binding signal was 1.08 fold enrichment (6-mer frequency, TF over GST control) in [13]; 1.2 fold enrichment (6-mer frequency, TF over GST control) in [14]; 1.24 fold enrichment (6-mer frequency, TF over GST control) in test [15]; 1.2 fold enrichment (6-mer frequency, TF over GST control) in [16]; 1.09 fold enrichment (6-mer frequency, TF over GST control) in test [17].
